BoNT F protease: BoNT F light chain protease inhibition | Multiplex microsphere protease cleavage assay, flow cytometry | inhibition, % at 10 µM | 0.22% of 360,000 active; in the data active = inhibition above about 35%, passing the limit was not always enough; inconclusive = no clear call, values can overlap the other calls; note: plate controls were buffer without enzyme for full effect and enzyme alone for no effect
Anthrax LF inh2: inhibitors of Bacillus anthracis lethal factor protease; P15917; multiplex microsphere protease cleavage assay, LF; inhibition, % at 10 µM; 0.12% of 360,000 active; AID 588501; note: plate controls were buffer without enzyme for full effect and enzyme alone for no effect
DUSP3 inh: inhibitors of human VHR1 phosphatase (DUSP3). recombinant VHR phosphatase, pNPP absorbance. inhibition, % at 13.3 µM. 0.52% of 290,000 active; in the data active = inhibition above about 50%
Target sequence (P51452 whole entry, looked up): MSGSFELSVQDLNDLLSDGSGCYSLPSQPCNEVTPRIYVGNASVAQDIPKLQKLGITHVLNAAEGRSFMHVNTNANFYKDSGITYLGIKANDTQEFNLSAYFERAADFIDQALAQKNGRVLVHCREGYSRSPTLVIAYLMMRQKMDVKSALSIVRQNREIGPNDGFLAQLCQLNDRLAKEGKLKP
MazF activator: MazEF (E. coli) toxin RNase activation; P0AE70; FAM/BHQ RNA-DNA oligo cleavage fluorescence, 5 h; activation, % at 20 µM; 0.32% of 350,000 active; in the data active = activation above about 50%
Target sequence (P0AE70 whole entry, looked up): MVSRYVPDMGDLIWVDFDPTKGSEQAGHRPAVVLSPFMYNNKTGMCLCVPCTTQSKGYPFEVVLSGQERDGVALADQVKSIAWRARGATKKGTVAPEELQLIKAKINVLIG
Bead autofluor: compound fluorescence in toxin protease inhibitor counterscreen; compound autofluorescence counterscreen, microsphere flow cytometry; active compounds read high; fluorescence intensity (test concentration not listed); 3.1% of 360,000 active; AID 624483; in the data active = fluorescence intensity above about 16000; inconclusive = no clear call, values can overlap the other calls
BoNT A protease: inhibitors of Botulinum neurotoxin A light chain protease; multiplex microsphere protease substrate cleavage, flow cytometry; inhibition, % at 10 µM; 0.17% of 360,000 active; note: plate controls were buffer without enzyme for full effect and enzyme alone for no effect
Active calls of the source: *; ? = inconclusive; nt = no result shown. An excerpt weighted towards active compounds, which were near 4.1% of everything screened. Cut-off read from the data, not from the text of the source, unless noted: active = inhibition above about 30%; inconclusive = no clear call, values can overlap the other calls; inactive = below that.

SMILES	BoNT F protease	Anthrax LF inh2	DUSP3 inh	MazF activator	Bead autofluor	BoNT A protease
COCCn1c(=S)[nH]c2cc(C(=O)N3CCc4ccccc43)ccc2c1=O	-4.8	-3.6	-0.1	-4.7	24139*	-4.0
CCn1c(=O)c2ccccc2n2c(SCC(=O)NCc3cccs3)nnc12	-3.7	-1.3	-4.6	-2.2	23072*	-1.8
Cc1ccccc1S(=O)(=O)Cc1ccc(C(=O)NCCCN2CCCC(C)C2)o1 (configuration not stated)	3.0	-1.5	45.8	-0.4	5541	2.3
CCn1c(SCC(=O)NC2CC2)nnc1-c1cccs1	7.1	2.3	nt	0.6	7427	2.9
Cc1ccccc1C1=N/C(=C/c2cccs2)C(=O)O1	2.3	-3.2	10.8	-11.1	2010	0.7
Cc1ccc(N(CC(=O)NC(C)C)C(=O)CCC(=O)Nc2nccs2)cc1C	16.6	-11.2	6.0	3.8	3440	-4.1
Cn1c(CCNC(=O)c2cccs2)nnc1SCC(=O)N1CCN(c2ccccc2)CC1	1.4	0.5	10.9	5.4	23569*	?
COc1ccc(N(CC(=O)NC2CCCC2)C(=O)Cn2nnc(-c3ccc(C)cc3)n2)cc1OC	-1.8	-3.8	11.9	-4.7	16197*	-0.1
COc1ccc(NC(=O)C2CC(c3cc(OC)c(OC)c(OC)c3)=NO2)cc1OC (configuration not stated)	0.6	-2.0	33.3	-1.6	21486*	5.1
COC(=O)c1ccccc1NC(=O)CSc1nnc(-c2cccnc2)n1C	?	2.5	22.0	2.6	3253	-0.1
OC[C@@H]1CN(Cc2ccc(Cl)cc2)C[C@H](n2cnc3c(NC4CCC4)ncnc32)O1	9.8	4.3	nt	nt	3554	-0.1
O=C(CCN1CCCCC1)c1ccccc1	0.7	0.8	11.6	4.8	16441*	?
CN(C)C(=O)c1cn(-c2ccccc2)nc1-c1cccs1	-0.3	-2.7	-2.4	3.0	23620*	?
COCCNC(=O)C1(C)CCCN(C(=O)c2ccc(OC)cc2OC)C1 (configuration not stated)	-1.5	9.4	nt	nt	3970	0.0
Cc1ccc(NC(=O)COc2nc(C)cs2)cc1	-2.3	-1.3	6.1	-0.9	16659*	-1.0
CCC(=O)c1cc2c(C)cc(=O)oc2c(C)c1OC	3.1	-2.3	-3.3	10.0	22529*	1.2
Cc1nc(-c2ccccc2)sc1C(=O)NN	0.7	-0.5	5.5	-6.6	4706	0.7
Cc1ccc(N(CC(=O)NC2CCCC2)C(=O)CCC(=O)Nc2nc(C)cs2)cc1	-7.0	8.5	-17.1	-5.8	2801	-0.3
N#Cc1cccc(NC(=O)c2cc(C3CCCCN3C(=O)c3ccccn3)on2)c1 (configuration not stated)	6.4	-3.7	nt	nt	3470	0.0
CCC1CCCCN1CCCNC(=O)COc1cc(=O)n(C)c2ccccc12 (configuration not stated)	-1.8	0.5	25.0	-1.2	20141*	-1.1
O=C(O)Cn1nc(-c2ccc(F)cc2)oc1=O	15.7	4.0	15.4	5.5	3262	0.1
O=C(Nc1ccccc1)N1CCN(c2ccccn2)CC1	5.8	3.3	11.6	-3.2	3348	-0.7
C=CCc1ccccc1OCC(=O)NNC(=S)NCc1ccccc1	0.7	2.1	9.2	-5.3	5351	2.0
Cc1ccccc1-n1c(SCC(=O)N2CCC(C(=O)O)CC2)nnc1-c1ccncc1	4.4	2.0	16.5	8.6	4070	0.3
Cc1ccccc1/C(N)=N/OC(=O)N1c2ccccc2Sc2ccccc21	-4.6	-1.6	27.6	-5.7	23999*	-1.9
SMILES	BoNT F protease	Anthrax LF inh2	DUSP3 inh	MazF activator	Bead autofluor	BoNT A protease
CCOC(=O)N1CCC(NC(=O)c2cc(COc3ccccc3SC)on2)CC1	8.6	-1.6	52.8*	6.3	5790	0.8
Cc1ccc(CNc2ccc3c(c2)OCO3)cc1	-24.3	-17.2	-21.1	59.3*	15077	16.7
O=C(NCCCn1ccnc1)c1cc(-c2ccc(Br)cc2)on1	1.7	-0.3	22.3	-13.5	4461	0.0
CCN1CCN(C(=S)c2ccc(Br)cc2)CC1	-1.9	-3.9	51.7*	0.2	10911	0.6
CCOc1ccc(C(=O)Nc2ccc(NC(=O)c3ccco3)c(Cl)c2)cc1Cl	-9.7	-1.0	8.3	7.8	3179	-0.2
COc1ccc(OC)c(S(=O)(=O)N2CCC(C(=O)NCc3cccnc3)CC2)c1	-18.8	7.3	26.0	9.5	3132	-2.9
O=C(Nc1ccc(Oc2cccnc2)cc1)c1ccc([N+](=O)[O-])cc1	-1.8	-1.5	12.5	-10.2	2603	-0.2
COCCn1c(=NC(=O)c2cc(-c3cccs3)nc3ccccc23)sc2cc(S(N)(=O)=O)ccc21	2.1	12.4	0.1	-17.1	2383	34.3*
NC(=O)CSc1nnc(-c2ccc(S(=O)(=O)N3CCCC3)cc2)o1	3.0	-0.2	8.9	3.2	10271	-0.4
CCOC(=O)c1sc(NC(=O)CSc2nc(C)cc(-c3ccccc3)n2)c(C#N)c1C	-1.4	-6.6	-3.7	-0.1	19559*	2.2
CCCn1c(=S)[nH]c2cc(C(=O)N3CCc4ccccc43)ccc2c1=O	-2.8	-1.4	21.3	7.5	21147*	-1.8
Cc1cccc(OCC(=O)Nc2cccc(C(=O)Nc3ccccc3C(=O)O)c2)c1	-6.1	-2.1	-7.9	0.9	1922	0.3
O=C(Nc1ccc(N2CCOCC2)cc1)c1cccc(S(=O)(=O)N2CCCC2)c1	-8.1	-4.0	-3.9	-5.0	25105*	-6.9
NC(=O)c1cccn1Cc1cccc(Cl)c1	-10.1	-1.1	11.6	-0.9	10318	-0.8
O=C(O)c1ccccc1OCCN1CCCC1=O	10.1	6.9	-3.5	3.2	3680	2.2
CCN1CCN(C(=O)CCCCCn2c(=O)[nH]c3cc(C(=O)OC)ccc3c2=O)CC1	-4.3	-2.0	0.0	11.1	7131	-0.3
CN(CCc1ccccc1)C(=O)c1ccc(NC(=O)Cc2ccc(NC(=O)C3CCCN(C(=O)C4CCCC4)C3)cc2)cc1 (configuration not stated)	-3.2	-7.3	nt	-3.7	2961	0.0
O=C(/C=C/c1ccc([N+](=O)[O-])cc1)NCCSc1ccccc1	-2.6	-1.3	7.2	-0.3	23722*	?
COC(=O)c1ccccc1NC(=O)CN1CCC(NC(=O)c2ccccc2C)CC1	-4.5	1.3	18.8	6.9	16191*	0.3
Cn1cc(C2N3CC4(C)CN2CC(C)(C3)C4=O)c2ccccc21 (configuration not stated)	-2.3	-5.4	3.4	-0.8	5188	-1.2
Cc1ccc(-c2cn3cccnc3n2)cc1NC(=O)c1ccc(Br)o1	-6.2	-5.0	12.7	3.6	17184*	-3.0
CC1(C)OCC(N)(CO)CO1	4.5	9.2	nt	2.9	3576	0.3
COc1cccc(C(=O)Nc2ccc(S(=O)(=O)NCc3ccco3)cc2)c1	-0.1	-2.5	24.4	9.2	24328*	-1.4
CN(C)/C=C/C(=O)c1cnc(-c2cccc(Cl)c2)s1	42.3*	-6.9	9.6	-5.4	4682	6.8
